# Screening results from PubChem BioAssay.
# RTF Ca sens act: cardiac RTF calcium sensitization. P19429+P45379. IANBD-labeled TnC RTF fluorescence at EC20 calcium; 0% EC20 calcium, 100% full calcium. activation, % at 7.2 µM. 0.24% of 340,000 active;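 active = activation above the mean over all tested compounds plus 3 SD, cut at about 30% in these data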;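 note: rise in fluorescence read as greater calcium sensitivity of cardiac thin filaments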
# Keap1 Nrf2 FP: disrupts human Keap1 binding to Nrf2 peptide | 0.15% of 340,000 active | Q14145 | inhibition, % at 9.4 µM | Keap1 Kelch-Nrf2 peptide fluorescence polarization, 1536-well; in the data active = inhibition above about 12%;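 note: human Keap1 Kelch domain with fluorescein labeled Nrf2 9mer peptide probe; 0% = neutral control wells and 100% = peptide positive control; higher means more block of Keap1 binding to Nrf2 peptide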
# C-LANA FP: inhibitors of KSHV LANA C-terminal domain DNA binding; MBP-C-LANA/FAM-LBS DNA binding, fluorescence polarization; inhibition, % at 9 µM; 0.078% of 340,000 active; AID 504423;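 active = highest replicate inhibition at or above 60% at 9 µM, even if other replicates fall short; inactive = all replicates below 60% inhibition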;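 note: 0% = neutral control wells and 100% = 4 µM acridine orange control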
# Cardiac RTF inh: cardiac RTF calcium desensitization. P19429+P45379. IANBD-labeled cardiac RTF, Ca2+ fluorescence. inhibition, % at 7.15 µM. 0.12% of 340,000 active. AID 493244;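 active = inhibition above the mean inhibition of all tested compounds plus 3 SD, cut at about 17% in these data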;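 note: assay run at fixed EC70 calcium of 1.6 mM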
# eLon inh: inhibitors of E. coli Lon protease; P0A9M0; purified E. coli Lon protease, fluorescence polarization; inhibition, % at 7.94 µM; 0.42% of 360,000 active; AID 602123; in the data active = inhibition above about 13%, passing the limit was not always enough;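 note: 0% = enzyme with probe and DMSO and 100% = no enzyme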
# Target sequence (P0A9M0 whole entry, looked up): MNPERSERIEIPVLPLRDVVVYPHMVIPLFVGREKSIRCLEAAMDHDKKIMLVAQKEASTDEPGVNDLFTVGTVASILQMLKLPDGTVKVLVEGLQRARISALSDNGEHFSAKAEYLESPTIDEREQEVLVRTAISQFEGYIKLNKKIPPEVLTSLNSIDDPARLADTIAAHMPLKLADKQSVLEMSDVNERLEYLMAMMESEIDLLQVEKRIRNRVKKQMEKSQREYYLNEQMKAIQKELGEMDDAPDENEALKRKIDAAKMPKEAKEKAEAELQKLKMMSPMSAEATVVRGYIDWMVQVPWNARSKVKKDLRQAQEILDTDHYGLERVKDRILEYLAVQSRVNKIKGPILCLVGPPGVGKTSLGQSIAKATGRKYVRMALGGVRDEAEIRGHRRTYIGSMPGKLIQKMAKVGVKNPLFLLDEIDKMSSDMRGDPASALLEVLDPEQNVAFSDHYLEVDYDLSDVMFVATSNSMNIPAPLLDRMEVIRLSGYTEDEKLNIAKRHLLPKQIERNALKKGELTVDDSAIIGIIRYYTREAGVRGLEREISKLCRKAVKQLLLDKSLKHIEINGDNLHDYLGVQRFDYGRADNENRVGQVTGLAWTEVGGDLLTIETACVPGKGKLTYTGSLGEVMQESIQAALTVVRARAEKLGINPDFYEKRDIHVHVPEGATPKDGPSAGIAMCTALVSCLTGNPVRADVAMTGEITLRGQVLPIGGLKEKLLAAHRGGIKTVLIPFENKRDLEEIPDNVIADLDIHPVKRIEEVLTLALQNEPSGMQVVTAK
# eLon confirm: E. coli Lon inhibition confirmation | shares compounds with eLon inh | purified E. coli Lon, fluorescence polarization | inhibition, % at 7.94 µM | 31% of 1,400 active | AID 602230; in the data active = inhibition above about 16%;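 note: 0% = enzyme with probe and DMSO and 100% = no enzyme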
# The depositor's hits bear a star; / = not tested or not shown; ! = not active in a repeat. Hits are enriched below; roughly 0.82% of the tested compounds scored in any of these assays.
SMILES,RTF Ca sens act,Keap1 Nrf2 FP,C-LANA FP,Cardiac RTF inh,eLon inh,eLon confirm
O=C(O)CN1C(=O)/C(=C/c2ccc(N3CCCCC3)o2)SC1=S,15,-27,-10,-13,-7,/
CCCN1C(=O)/C(=C\C=C2/Sc3ccccc3N2CCO)SC1=S,-1,-2,-1,-7,-33,/
Cn1nc(-c2ccccc2)c(N2CCCCC2)cc1=O,6,/,/,4,-11,/
Cc1ccc(/C=C/C(=O)O)cc1S(=O)(=O)NCC1CCCO1 (stereo not given),2,-1,-2,8,-9,/
O=C(O)COc1ccc2nsnc2c1Cl,-1,-3,0,-4,-2,/
CCOc1ccc(NC(=O)c2cccc(NC3=NC4CS(=O)(=O)CC4S3)c2)cc1 (stereo not given),3,0,-2,-1,-14,/
CCOc1ccc(OCCC(=O)OCC(=O)N2CCN(S(=O)(=O)c3ccc(C)cc3C)CC2)cc1,0,-4,1,-3,20*,3
Cc1ccccc1N1CCN(C2CCCN(C(=O)c3snnc3C)C2)CC1 (stereo not given),-1,-1,-1,-4,-4,/
O=C(Nc1ccc(C(=O)N2CCN(c3ccc(Cl)cc3)CC2)cc1)C1=CSCCO1,-3,-2,2,-2,25*,2
CC(=O)N1c2ccc(S(=O)(=O)N3CCC(C(=O)Nc4cccc(C(F)(F)F)c4)CC3)cc2CC1C (stereo not given),-4,-9,0,-16,28*,-59
COc1ccc(/C=C2\CCc3c2nc2ccccc2c3C(=O)O)cc1OC,4,-4,6,-50,65*,13
CCC1(C)Cc2c(C#N)c(N)sc(=S)c2CO1 (stereo not given),12,-6,1,-7,10,/
Cc1noc(C)c1C(=O)N1CCC(C(=O)c2ccc(F)cc2F)CC1,-6,0,2,-3,0,/
O=C(NCc1ccncc1)C(F)(F)C(F)(F)C(=O)NCc1ccncc1,7,1,1,9,17*,-4
C=CCOC(=O)N1CCC2CC1c1cc(-c3cccc(C)c3)ccc12 (stereo not given),-1,2,13,3,0,/
CCNC(=O)c1c(C)nc2ccccn12,3,-5,-2,-3,16*,-3
C#CCNC(=O)C[C@@H]1C[C@@]2(C(=O)OCC)CCCC=C2N(Cc2ccc3c(c2)OCO3)C1=O,/,/,/,/,-3,/
CCOC(=O)C1Nc2ccccc2C2c3ccccc3CC12 (stereo not given),5,4,-2,-7,30*,29*
Cn1cc([N+](=O)[O-])c(C(=O)Nc2ccn(C34CC5CC(CC(C5)C3)C4)n2)n1,0,-7,1,-11,31*,-11
Cc1ccc(S(=O)(=O)N2CN(Cc3ccco3)c3nc4ccccc4nc32)cc1C,2,-5,1,-9,15*,-7
COc1ccc(N2C(=O)c3cccc4cccc(c34)C2=O)cc1,1,0,6,-6,-8,/
COc1cc(C)c2c(c1C=O)Oc1c(c(C)c(O)c3c1C(O)OC3=O)OC2=O (stereo not given),-4,4,9,-1,57*,16*
CCCCn1c(N)c(Br)c(=O)[nH]c1=O,3,2,1,0,-3,/
O=C(NCc1ccc(F)cc1)c1cccc2c1C(=O)c1ccc(N3CCC(N4CCCCC4)CC3)cc1S2(=O)=O,/,/,/,/,-41,/
C=CCOC(=O)C1=C[C@H](c2coc3ccccc3c2=O)[C@@H](CCCO)[C@H](OCC)O1,4,-2,-1,-10,26*,1
SMILES,RTF Ca sens act,Keap1 Nrf2 FP,C-LANA FP,Cardiac RTF inh,eLon inh,eLon confirm
CCN(CC)S(=O)(=O)c1ccc(N2CCOCC2)c(NC(=O)c2ccccc2)c1,3,-1,1,-1,3,/
CN1Cc2c(N)cccc2C(c2ccccc2)C1 (stereo not given),31*!,3,8,-15,55*!,75*
CCOC(=O)c1[nH]c(C)c(C)c1C,10,0,-1,-6,51*,1
Cc1c(C(=O)O)c(O)cc2c1C(=O)c1c(O)c([C@@H]3O[C@H](CO)[C@@H](O)[C@H](O)[C@H]3O)c(O)c(O)c1C2=O,0,3,17,-6,45*,22*
O=C(Nc1nnc(SCCC2OCCO2)s1)C1CC(=O)N(c2ccc(F)cc2)C1 (stereo not given),-4,2,2,0,-15,/
CCc1nc2nc(C)c(NS(=O)(=O)c3ccc(C4CCCCC4)cc3)c(=O)n2[nH]1,-1,-4,1,-1,-1,/
Cc1ccc(C(=O)NCCc2ccc(F)cc2)s1,-3,-5,1,5,14*,-7
